“And” between values parts separate entries of the source, which are not always exact repeats. Equal values may be shown once. The campaign covered roughly 220,000 compounds. About 3,300 (1.5%) were called active. What follows is part of a selection rich in actives, with near analogues and random picks from the rest. A number with no mark means an inactive call.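 The calls were made as follows: active = compounds that cut the protein-peptide binding signal by more than 50% relative to plate controls in a single-dose test; inactive = the rest.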
biological target: Induced myeloid leukemia cell differentiation protein Mcl-1 (Homo sapiens) (UniProt Q07820); experiment: disruptors of Mcl-1 and Noxa BH3 peptide – biochemical, TR-FRET, 1536-well, primary screen (AID 1022); details: TR-FRET Mcl-1/Noxa peptide binding, 2 h; at 21.7 µM; hits give high values;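 also: His-tagged Mcl-1 with rhodamine Noxa BH3 peptide and terbium anti-His antibody; 0% = Mcl-1 plus Noxa peptide wells and 100% = peptide-only wells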
Sequence (Q07820 whole entry, looked up): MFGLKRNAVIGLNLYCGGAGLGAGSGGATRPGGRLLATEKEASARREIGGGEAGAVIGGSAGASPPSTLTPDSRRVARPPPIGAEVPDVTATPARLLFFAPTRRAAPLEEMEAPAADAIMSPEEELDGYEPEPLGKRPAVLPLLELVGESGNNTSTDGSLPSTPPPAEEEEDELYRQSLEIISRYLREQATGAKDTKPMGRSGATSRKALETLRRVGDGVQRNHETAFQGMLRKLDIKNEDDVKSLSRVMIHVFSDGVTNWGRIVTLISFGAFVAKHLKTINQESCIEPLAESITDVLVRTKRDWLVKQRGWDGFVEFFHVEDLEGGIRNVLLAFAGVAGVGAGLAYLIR

Compound | inhibition
O=c1[nH]c(=S)[nH]c2[nH]c(=S)[nH]c12 | 95.1% (active)
COC(=O)c1cn(C(=O)c2ccc(Cl)cc2)c2ccccc12 | -1.27%
CCOC(=O)CN(C)S(=O)(=O)c1ccc(-c2cc(C(=O)OC)sc2C(F)(F)F)cc1 | 11.3%
COC(=O)CC1=NN(c2nc(C)cc(C)n2)C(=O)C1 | 68% (active)
CCOC(=O)C1=NN(c2ccc(Cl)cc2)/C(=C/C2=NCCc3cc(OC)c(OC)cc32)S1 | 1.42%
NC(N)=N/N=C/c1ccc(Cl)c([N+](=O)[O-])c1 | 8.52%
O=C(Nc1ccc(Cl)cc1)/C(=C1\CCCN1)[N+](=O)[O-] | 9.38%
CC(C)(C)NC(=O)Cn1cnc2cc([N+](=O)[O-])ccc2c1=O | 27.1%
Nc1nc(SC23CC4CC(CC(C4)C2)C3)ns1 | 5.98%
COc1ccc(Cl)cc1C(=O)Nc1ccc(N(C)C(C)=O)cc1 | 15.3%
CCOC(=O)c1cn[nH]c1NC(=S)Nc1ccccc1 | 18.3%
COc1ccc(CCNCC(O)Cn2ccc3ccccc32)cc1OC (stereo not given) | 15.7%
Cc1ccc(N=Nc2c(C)[nH]n(-c3ccccc3)c2=O)cc1 | 23.8%
Cc1nc2cc3c(cc2s1)OCO3 | 4.53%
Cc1ccc(CN(C)CC(=O)Nc2cccc([N+](=O)[O-])c2)o1 | -9.25%
Cc1ccc(S(=O)(=O)c2ccc(Cl)cc2)cc1S(=O)(=O)NC(C(=O)O)C(C)C (stereo not given) | 24%
CCOC(=O)c1ccc(S(=O)(=O)N(CCO)Cc2cc3cc(OC)c(OC)cc3[nH]c2=O)cc1 | -2.09%
O=C(Nc1n[nH]c(C(F)(F)F)n1)c1cccs1 | 1.44%
Cc1c(NC(=O)c2cc(-c3ccc(Cl)s3)nc3ccccc23)c(=O)n(-c2ccccc2)n1C | -5.37%
Nc1nc(SCc2ccccc2Cl)n[nH]1 | -21.7%
C=CCn1c(SCC(=O)Nc2nc3ccccc3s2)nnc1-c1ccccc1O | 8.54%
O=C1CSC(=S)N1/N=C/c1ccc(O)c([N+](=O)[O-])c1 | 85.6% (active)
O=C1CCCC(O)=C1N=Nc1ccc2ncsc2c1 | 62.8% (active)
COCCOC(=O)c1sc(=S)n(CCOC)c1N | 51.1% (active)

Compound | inhibition
CCNc1nc(-c2cc3ccccc3o2)cs1 | 37.2%
O=C(O)CC1(CC(=O)Nc2cccc(C(F)(F)F)c2)CCCC1 | -33.1%
COc1ccc(S(=O)(=O)Nc2ccc(O)c(Sc3nc4ccccc4s3)c2)cc1 | 21.8%
Cc1c(NC(=O)C(=O)N/N=C/c2cccs2)c(=O)n(-c2ccccc2)n1C | -17.4%
COc1ccc(-c2cn(-c3ccc(OC)cc3)c(=S)[nH]2)cc1 | 11.3%
Cc1nc2ccccc2nc1N/N=C/c1ccc(O)cc1O | -26.1%
C=C(C)CNC(=S)Nc1ccc(S(=O)(=O)Nc2cnc3ccccc3n2)cc1 | 6.78%
NNC(=O)c1oc2nc(-c3ccccc3)cc(-c3ccco3)c2c1N | 72.9% (active)
COc1cc(C(=S)NC2CCCCC2)ccc1O | 14.7%
Cc1ccc(NC(=O)c2cc(-c3ccc(C)o3)nc3ccccc23)nc1 | 52.1% (active)
C=CCn1c2ccccc2c2nnc(SCc3[nH]c(=O)[nH]c3C(=O)CCCCC(=O)OCC)nc21 | 52.5% (active)
CC(C)n1c(CN2CCN(Cc3ccccc3)CC2)nc2ccccc21 | 24.8%
O=C(Cn1c[n+](CC(=O)c2ccc([N+](=O)[O-])cc2)cn1)c1ccc([N+](=O)[O-])cc1 | 27.4% and -7.77%
O=[N+]([O-])C(=c1ccc2c(c1)N1C3=C(CCCC3)CC3CCCCC31N=2)[N+](=O)[O-] (stereo not given) | 99.2% (active)
O=C(CS(=O)(=O)c1ccc(C(F)(F)F)cn1)NNC(=O)c1ccccc1 | -2.05%
COc1ccc(/C=C/C(=O)Nc2ccc(C)cc2)cc1S(=O)(=O)N1CCOCC1 | 8.12%
COc1ccc(S(=O)(=O)N(CC(=O)N/N=C/c2ccccc2C(=O)O)c2ccccc2OC)cc1 | 12.8%
COc1ccc(CN2CCOC2=O)cc1OC | 6.85%
FC(F)(F)c1ccc(-n2cn[nH]c2=S)cc1 | -8.38%
COc1ccccc1-n1c(SCC(=O)O)nc2sc3c(c2c1=O)CCC3 | 12.5%
COc1ccc(C(=O)OCC(=O)c2ccc(C)c(S(=O)(=O)N3CCOCC3)c2)cc1OC | -9.99%
S=c1[nH]nc(-c2ccccc2)n1/N=C/c1c[nH]c2ccccc12 | 13.7%
Cc1c(NC(=O)CN2C(=O)C(=O)N(Cc3ccccc3)C2=O)c(=O)n(-c2ccccc2)n1C | 8.51%
O=c1oc(-c2ccccc2NS(=O)(=O)c2ccc(Cl)cc2)nc2ccccc12 | -43.7%

Compound | inhibition
Cc1cc(N2CCN(c3ccccc3)CC2)nc(N2CCOCC2)n1 | 14.2%
CC12CN3CCN(CC(C3)/C1=N\NC(=O)c1ccccc1N)C2 | 15.5%
CN1CCN(c2ccc(S(=O)(=O)Nc3ccccc3)cc2[N+](=O)[O-])CC1 | -7.35%
CCN(/N=C/c1ccccc1)c1cc(=O)n(C)c(=O)[nH]1 | 21%
Cc1cc(/C=C2/C(=N)N3C(=NC2=O)SN=C3S(C)(=O)=O)c(C)n1-c1ccccc1 | 16.9%
O=C(C1=C(O)C(=O)N(CCOCCO)C1c1ccccn1)c1cccs1 (stereo not given) | 11.8%
Cc1cc(OCC(=O)NC2CCN(C)CC2)ccc1[N+](=O)[O-] | 55.3% (active)
Cc1cc2c(cc1C)N(Cc1ccccc1)C1=NCCCN12 | -4.28%
N/C(=N\OC(=O)CCn1cccc(C(F)(F)F)c1=O)c1ccc(OC(F)(F)F)cc1 | -5.59%
CN(C)NC(=O)c1csnc1-c1c(Cl)cccc1Cl | 8.82%
CC1CN(c2nc(Nc3ccccc3)nc(N)c2[N+](=O)[O-])CC(C)O1 (stereo not given) | -24.5%
COc1ccc(N2C(=O)C3C(C2=O)C(C(=O)c2ccccc2)N2CCCC32)cc1 (stereo not given) | 2.44%
O=C(Nc1ccccc1)Nc1nnc(COc2ccccc2F)s1 | 23.7%
O=[N+]([O-])c1cc(S(=O)(=O)Nc2cccc(Cl)c2)ccc1N=Nc1c(O)[nH]c2ccccc12 | 71.3% (active)
CC(C)Cc1nnc(NC(=O)CCC(=O)Nc2ccc3cn[nH]c3c2)s1 | 32.1%
COc1ccc(C)cc1Nc1nc(-c2c(C)[nH]c3ccccc23)cs1 | 12.8%
CC(C)(C)c1cc(NC(=O)NN2CCOCC2)nn1-c1c(Cl)cc(Cl)cc1Cl | 2.67%
CS(=O)(=O)c1ccc2c(c1)SC1=NC(=O)/C(=C/c3ccco3)C(=N)N12 | 103% (active)
COc1ccc2c(CC(=O)OCC(=O)NC(N)=O)coc2c1 | 8.39%
COc1ccc(C(=O)CSc2nnc(COc3ccccc3)n2Cc2ccco2)cc1 | 17.5%
CC/C=C/C(=O)N1CC2(CC(c3cccc(NC(=O)CC)c3)=NO2)C[C@H]1C(N)=O (stereo not given in full) | -7.66%
CC(=O)Nc1ccc(NC(=S)NC(=O)/C=C/c2ccccc2)cc1 | 3.86%
C/C(=N/Nc1nc(-c2ccccc2)c(CC(=O)O)s1)c1ccccc1 | 55.8% (active)
N/C(=N\S(=O)(=O)c1ccc(Cl)cc1)N1CCOCC1 | -2.49%

Compound | inhibition
CN(C)c1ccc(Nc2c3c4c(cccc4n(C)c2=O)C(=O)c2ccccc2-3)cc1 | 104% (active)
C/C(=C\c1ccco1)C1Nc2cccc3cccc(c23)N1 | 74.9% (active)
Cc1ccc(-c2nc(C)sc2CC(=O)O)cc1 | 6.4%
COc1ccc2nc(NC(=O)NC3CCCCC3)sc2c1 | -0.53%
COc1ccccc1/C=C/C=N/NC(=O)CN1CCN(Cc2ccccc2)CC1 | 0.78%
Cn1nc(C(C)(C)C)c([N+](=O)[O-])c1C(N)=O | 5.22%
Cc1ccc(N2C(=O)CC(Sc3ncn[nH]3)C2=O)cc1 (stereo not given) | -10.1%
COC(=O)c1sc(=S)n(-c2ccccc2)c1N | 16.2%
c1ccc(C2=Nc3cccc4cccc(c34)N2)cc1 | 37%
Cc1ccc(S(=O)(=O)N/N=C\c2cc3c(cc2[N+](=O)[O-])OCO3)cc1 | 35.1%
COC(=O)c1cc(=O)n(-c2c(Cl)cc(C(F)(F)F)cc2Cl)[nH]1 | 3.78%
COc1ccc(NC(=S)NCC2CCN(c3ccc(OC)cc3)C2)cc1 (stereo not given) | 67.3% (active)
CN(C)/C=C(/C(=O)c1ccc(Cl)c(Cl)c1)c1nnnn1-c1ccccc1 | -12.2%
C/C=C\C=C\C(=O)N1CC2(CC(c3cccc(NC(=O)/C(C)=C\C)c3)=NO2)C[C@H]1C(N)=O (stereo not given in full) | -3.38%
Cc1ccc(-c2cc(C(=O)Nc3nn[nH]n3)c3ccccc3n2)c(C)c1 | 10.4%
CCn1c(SCC(=O)Nc2sc(C)c(C)c2C#N)nnc1C1CC1 | 29.1%
CCn1nc(C)c(/C=N/NC(=O)Cc2ccc(Cl)cc2)c1C | 91.8% (active)
Cn1c2ccccc2c(=O)c2c(=O)n(Cc3ccco3)c(COc3ccccc3)nc21 | 60% (active)
CCCCSc1nnc2c(n1)OC=Nc1ccccc1-2 | 12.5%
O=C(COC(=O)c1ccc(F)cc1F)Nc1ncccn1 | 65.1% (active)
COc1ccc2c(c1)C(=C(C#N)C#N)C(=O)N2CCc1ccccc1 | -4.33%
CCN(CC)CCCNC(=O)c1ccc2c(=O)n(Cc3ccc4c(c3)OCO4)c(=S)[nH]c2c1 | 25.2%
COc1ccc(NC2=CC(=S)NC(C)(C)C2)cc1 | 19.2%

From PubChem BioAssay AID1022 (Emory University Molecular Libraries Screening Center, 2008)
